Screening data: PubChem BioAssay, National Center for Advancing Translational Sciences (NCATS)
KB-3-1 cytotox – kills parental KB-3-1 adenocarcinoma cells; KB-3-1 viability, CellTiter-Glo ATP luminescence, 72 h; hit rate 1.4% among 400,000; Potency, µM (titrated, usually from 46.1 µM), hits mostly cytotoxic; AID 1347075; further: nearly all actives have a fitted effect of over 60% in size
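Cells are dispensed, compounds pinned in, plates held at 37 °C for 72 h, then CellTiter-Glo is added and luminescence read after 10 minutes. Cell line: parental KB-3-1 in phenol-red-free DMEM, 10% FBS.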
HT1080 IDH1KD tx – toxicity to HT-1080 IDH1 knockdown cells (counter line). HT-1080 IDH1 knockdown viability, ATP luminescence, 48 h. Potency, µM (top dose mostly 46.1 µM), inactives show at the top dose activity, negative = toxicity, usual class: cytotoxic. hit rate 2% among 360,000;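 further: 0% = DMSO wells and -100% = cell-free medium wells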
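Assay cells: HT-1080 with IDH1 knockdown, 750 per well, RPMI/5% FBS. Exposure: 48 h at 37 °C following 2 h pre-incubation. Read: CellTiter-Glo luminescence; fitted concentration-response, curve class assigned.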
KB-V1 MDR tox – kills drug-selected multidrug resistant KB-V1 cells. KB-V1 MDR cells viability, CellTiter-Glo, 72 h. Potency, µM (top dose mostly 46.1 µM), actives largely listed as cytotoxic. hit rate 3.4% among 400,000. AID 1347076; further: nearly all actives have a fitted effect of over 60% in size
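Following 72 h at 37 degrees C with compound, KB-V1 cell viability was read by CellTiter-Glo luminescence, medium being phenol-red-free DMEM plus 10% FBS; concentration-response parameters came from normalized, curve-fitted qHTS data.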
HT1080NT lethal – kills 2HG-producing HT-1080-NT fibrosarcoma cells; HT-1080-NT fibrosarcoma viability, CellTiter-Glo ATP luminescence, 48 h; Potency, µM (top dose mostly 46.1 µM), inactives show at the highest dose activity, negative = less viability, most hits filed as cytotoxic; hit rate 1.6% among 360,000;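 further: NT is the 2HG producing partner of a matched IDH1 knockdown line; 0% = DMSO-treated cells and -100% = media-only wells without cells; nearly all actives have a fitted effect of over 55% in size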
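HT-1080-NT fibrosarcoma cells (2HG-overproducing), 750 cells/well in RPMI with 5% FBS, dosed after 2 h and incubated 48 h at 37C. CellTiter-Glo luminescence normalized to DMSO and no-cell wells; concentration-response curves fitted and classed.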
Starred values were filed as active, the others as inactive; [ ] = remark or other dose. Most compounds without a hit are left out; they make up all but 5.7% or so of the library. The call rests on the fitted dose curve; in most records, active means well fitted curve in the direction sought with a large enough effect; inconclusive means small, poorly fitted or top-dose-only effect, or another doubt; inactive means no such curve, though single readings can be large; an effect the other way counts as inactive or inconclusive. Unless noted, on the % scale 0 is the no-effect control and ±100 the full control effect; potency means the concentration at half of the fitted maximal effect.

Results for O=C(Cc1cccs1)Nc1nnc(Cc2ccccc2)s1 ?
KB-3-1 cytotox: inactive; HT1080 IDH1KD tx: 3%[9.24 µM]; KB-V1 MDR tox: inconclusive; HT1080NT lethal: -13%

How did O=C(CCC1N=C2c3ccccc3N=C(SCC(=O)Nc3ccc(F)cc3)N2C1=O)NCc1ccco1 (stereo unspecified) do in these assays?
KB-3-1 cytotox: inactive; KB-V1 MDR tox: inconclusive

How did Cc1ccc(-n2c(/C=C/c3c(C)n(C)c4ccccc34)nc3ccccc3c2=O)cc1 do in these assays?
KB-3-1 cytotox: inactive; KB-V1 MDR tox: inactive

How did CN(Cc1cn(C)c2ccccc12)C(=S)Nc1cc(F)cc(F)c1 do in these assays?
KB-3-1 cytotox: inconclusive; HT1080 IDH1KD tx: 0%; KB-V1 MDR tox: 18µM*; HT1080NT lethal: 1%

What do the screens show for `O=C(c1ccc(CNS(=O)(=O)c2ccccc2)cc1)N1CCN(Cc2ccccc2)CC1`?
KB-3-1 cytotox: 18µM*; HT1080 IDH1KD tx: inconclusive; KB-V1 MDR tox: 4.6µM*; HT1080NT lethal: inconclusive

Results for CN(C)c1ccc(/C=C/c2nc3ccccc3o2)cc1 ?
KB-3-1 cytotox: inactive; KB-V1 MDR tox: inactive

What do the screens show for `CC(C)COc1ccc(-c2nnc(-c3ccco3)o2)cc1`?
KB-3-1 cytotox: inactive; HT1080 IDH1KD tx: -3%; KB-V1 MDR tox: inactive; HT1080NT lethal: 0%

Results for COc1ccc(CNC(=O)CNC(c2ccccc2)c2ccccc2)cc1OC ?
KB-3-1 cytotox: inactive; HT1080 IDH1KD tx: -2%; KB-V1 MDR tox: 8.2µM*; HT1080NT lethal: -6%

Results for O=C(Nc1ccc2c(c1)CCCN2C(=O)c1cccs1)c1ccccc1Cl ?
KB-3-1 cytotox: inactive; KB-V1 MDR tox: inactive

Results for CCC(=O)N1CCN(c2ccc(NC(=O)c3cc4ccccc4o3)cc2Cl)CC1 ?
KB-3-1 cytotox: inconclusive; HT1080 IDH1KD tx: 16µM*; KB-V1 MDR tox: 9.2µM*; HT1080NT lethal: inconclusive

How did Cc1cc(O)c(C(C)C)cc1N=Cc1ccccc1[N+](=O)[O-] do in these assays?
KB-3-1 cytotox: inactive; HT1080 IDH1KD tx: 16µM*; KB-V1 MDR tox: inactive; HT1080NT lethal: inconclusive

What do the screens show for `COc1cc2c(cc1OC)CN(C(=O)c1cccc(S(=O)(=O)N3CCc4ccccc43)c1)CC2`?
KB-3-1 cytotox: inactive; HT1080 IDH1KD tx: -29%; KB-V1 MDR tox: 21µM*; HT1080NT lethal: -2%

What do the screens show for `COc1ccc(-c2noc(CC(=O)Nc3cc(OC)ccc3OC)n2)cc1`?
KB-3-1 cytotox: inactive; KB-V1 MDR tox: inactive

What do the screens show for `COc1ccc(/C=N/NC(=O)c2cc3c(ccc4ccccc43)o2)cc1OC`?
KB-3-1 cytotox: inconclusive; HT1080 IDH1KD tx: -17%; KB-V1 MDR tox: inconclusive; HT1080NT lethal: -3%

Results for O=C(c1ccc2c(c1)OCCO2)C1CCN(S(=O)(=O)c2ccccc2F)CC1 ?
KB-3-1 cytotox: inactive; HT1080 IDH1KD tx: inconclusive; KB-V1 MDR tox: 23µM*; HT1080NT lethal: -9%

Results for Cc1cccc(C)c1-n1nnnc1-c1nc2cc3ccccc3cc2[nH]c1=O ?
KB-3-1 cytotox: 1µM*; HT1080 IDH1KD tx: 0.37µM*; KB-V1 MDR tox: 6.5µM*; HT1080NT lethal: 0.65µM*

What do the screens show for `Cc1ccc(-c2csc(NC(=O)C[n+]3cc(-c4ccc(C)cc4)n4c3CCC4)n2)cc1`?
KB-3-1 cytotox: inconclusive; HT1080 IDH1KD tx: 16µM*; KB-V1 MDR tox: inactive; HT1080NT lethal: inconclusive

What do the screens show for `O=C(O)c1ccccc1-c1cn2cc(Cl)ccc2n1`?
KB-3-1 cytotox: inactive; HT1080 IDH1KD tx: -19%; KB-V1 MDR tox: inactive; HT1080NT lethal: -6%

How did COc1ccc(C(=O)n2c(-c3ccco3)nc3ccccc32)cc1 do in these assays?
KB-3-1 cytotox: inconclusive; HT1080 IDH1KD tx: 5.8µM*; KB-V1 MDR tox: inconclusive; HT1080NT lethal: inconclusive

How did CCCCc1ccc(NC(=S)Nc2ccc(Nc3ccc(OC)cc3)cc2)cc1 do in these assays?
KB-3-1 cytotox: inconclusive; HT1080 IDH1KD tx: inconclusive; KB-V1 MDR tox: 16µM*; HT1080NT lethal: -8%

How did Cc1ccc(C)c(S(=O)(=O)N2CCN(C(=O)Cc3c(F)cccc3Cl)CC2)c1 do in these assays?
KB-3-1 cytotox: inactive; HT1080 IDH1KD tx: 8%; KB-V1 MDR tox: 7.3µM*; HT1080NT lethal: 7%

Results for NC(=O)COc1ccc(-c2noc(COc3ccc(Cl)cc3)n2)cc1 ?
KB-3-1 cytotox: inactive; KB-V1 MDR tox: inconclusive

Results for COC(=O)c1ccc2nc(NC(=O)C(C)(C)C)sc2c1 ?
KB-3-1 cytotox: inconclusive; HT1080 IDH1KD tx: inconclusive; KB-V1 MDR tox: inconclusive; HT1080NT lethal: 18µM*

What do the screens show for `CC1(c2ccc3ccccc3c2)NC(=O)N(CC(=O)N2CCN(Cc3ccccc3)CC2)C1=O` (stereo unspecified)?
KB-3-1 cytotox: inconclusive; HT1080 IDH1KD tx: -17%; KB-V1 MDR tox: inactive; HT1080NT lethal: 5.8µM*

Results for COC(C(=O)Nc1ccc(S(=O)(=O)Nc2ccc(F)cc2)cc1)c1ccccc1 (stereo unspecified) ?
KB-3-1 cytotox: inactive; HT1080 IDH1KD tx: inconclusive; KB-V1 MDR tox: inactive; HT1080NT lethal: inconclusive

How did COC(=O)CNc1nc(C2CC2)nc2c1nnn2Cc1ccccc1Cl do in these assays?
KB-3-1 cytotox: inactive; HT1080 IDH1KD tx: 12%; KB-V1 MDR tox: inactive; HT1080NT lethal: -3%

How did Cc1nc(NS(=O)(=O)c2ccccc2)sc1C(C)(C)C do in these assays?
KB-3-1 cytotox: inactive; HT1080 IDH1KD tx: -1%; KB-V1 MDR tox: 18µM*; HT1080NT lethal: -3%

Results for CCOc1ccc(NS(=O)(=O)c2ccc3[nH]cc(C(=O)N4CCCC4)c(=O)c3c2)cc1 ?
KB-3-1 cytotox: inactive; KB-V1 MDR tox: inactive

Results for C=CCOc1c(Br)cc(CNc2ccc(NC(=O)C(C)C)c(OC)c2)cc1OC ?
KB-3-1 cytotox: inconclusive; HT1080 IDH1KD tx: inconclusive; KB-V1 MDR tox: 4.1µM*; HT1080NT lethal: inconclusive

Results for CNC(=O)COc1ccc(NC(=O)CCn2nc(-c3ccc(C)cc3)c3ccccc3c2=O)cc1 ?
KB-3-1 cytotox: inactive; KB-V1 MDR tox: inconclusive

What do the screens show for `O=S(=O)(c1ccc(Cl)cc1)c1nc(-c2cccs2)oc1N1CCCCC1`?
KB-3-1 cytotox: inactive; KB-V1 MDR tox: inconclusive

Results for Cc1cccc(NC(=O)CSc2nc3c(c(=O)[nH]2)CN(Cc2ccc4c(c2)OCO4)CC3)c1C ?
KB-3-1 cytotox: inactive; KB-V1 MDR tox: inactive

What do the screens show for `CCOc1ccccc1NC(=O)CCCc1nc(-c2ccccc2Cl)no1`?
KB-3-1 cytotox: inactive; KB-V1 MDR tox: inactive

Results for CCc1cc2c(NCc3ccco3)ncnc2s1 ?
KB-3-1 cytotox: 12µM*; HT1080 IDH1KD tx: -19%; KB-V1 MDR tox: 21µM*; HT1080NT lethal: -14%

How did COc1ccc(C)cc1-n1nnnc1SCC(=O)Nc1cccnc1Cl do in these assays?
KB-3-1 cytotox: inactive; HT1080 IDH1KD tx: 1%; KB-V1 MDR tox: 13µM*; HT1080NT lethal: -1%
